The values that follow come from PubChem BioAssay (EPA / NIEHS).

Experiment [1] concerns the target Paired box protein Pax-6 (Homo sapiens) (UniProt P26367). As to the kind of experiment: ATG_Pax6_CIS: Attagene CIS-FACTORIAL HepG2 Assay for human Paired Box 6 (PAX6) (AID 2282956). The note with it: HepG2 CIS-FACTORIAL PAX6 reporter transcription, RNA readout; actives raise or lower the signal. The method, boiled down:
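Transient MRTU transfection of HepG2 → compound exposure 24 h → TriZol RNA, oligo(dT) RT → PCR, 6-FAM primer extension, HpaI cut → capillary electrophoresis; activity fitted both directions against DMSO.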

The nature of experiment [2]: ATG_PXRE_CIS: Attagene CIS-FACTORIAL HepG2 Assay for human Pregnane X Receptor Element (PXRE) (AID 2282957). Particulars: HepG2 Attagene CIS-FACTORIAL PXRE reporter, mRNA; actives raise or lower the signal. The method, boiled down:
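Transfect HepG2 with MRTUs (cis promoter elements); dose chemical, incubate 24 h; isolate RNA, RT with oligo(dT), PCR, 6-FAM label, HpaI cut, CE. Gain/loss fit vs DMSO.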

Experiment [3] can be described thus: ATG_RORE_CIS: Attagene CIS-FACTORIAL HepG2 Assay for human RAR-related Orphan Receptor Element (RORE) (AID 2282959). Particulars: HepG2 Attagene cis-factorial RORE reporter, mRNA; actives raise or lower the signal. The method, boiled down: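 Transfect HepG2 with MRTUs; treat 24 h; extract RNA; RT with oligo(dT); PCR with reporter-specific primers; 6-FAM primer extension; HpaI digest 2 h at 37 C; capillary electrophoresis. Fit vs DMSO, bidirectional.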

Experiment [4] is described as follows: ATG_Sox_CIS: Attagene CIS-FACTORIAL HepG2 Assay for human SRY-box transcription factor (SOX) (AID 2282960). Particulars: HepG2 Attagene cis-factorial SOX reporter, mRNA; actives raise or lower the signal. The method, boiled down: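 Fluorescence-labelled cDNA fragments from reporter transcripts, sized by CE, give the signal. Cells: HepG2, transiently transfected with cis-regulated reporter units. Exposure 24 h; DMSO negative control; bidirectional curve fitting.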

For experiment [5], the target named is Transcription factor Sp1 (Homo sapiens) (UniProt P08047). As to the kind of experiment: ATG_Sp1_CIS: Attagene CIS-FACTORIAL HepG2 Assay for human Specificity Protein 1 (Sp1) (AID 2282961). Particulars: HepG2 Sp1 cis-reporter transcription, actives raise or lower the signal. Summed up:
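Chemicals are dosed onto HepG2 cells transfected with multiple cis-promoter reporter constructs, and after 24 h reporter RNA is reverse-transcribed, PCR-amplified and resolved by capillary electrophoresis for fluorescence quantitation; activity is scored up or down against DMSO.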

For experiment [6], the target named is Signal transducer and activator of transcription 3 (Homo sapiens) (UniProt P40763). Kind of experiment: ATG_STAT3_CIS: Attagene CIS-FACTORIAL HepG2 Assay for human Signal Transducer and Activator of Transcription 3 (STAT3) (AID 2282963). Particulars: HepG2, Attagene cis-factorial STAT3 reporter transcription; actives raise or lower the signal. The method, boiled down: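 Values derive from bidirectional fits relative to DMSO of reporter mRNA levels, measured by RT-PCR with capillary electrophoresis, in HepG2 cells carrying transiently transfected cis-regulated reporter units and exposed 24 h.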

Experiment [7] in a line: ATG_TA_CIS: Attagene CIS-FACTORIAL HepG2 Assay for human TA Basal Promoter (AID 2282964). The note with it: HepG2 Attagene CIS-factorial TA basal promoter reporter; actives raise or lower the signal. Summed up:
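Read-out: fluorescent reporter-transcript fragments resolved by capillary electrophoresis after RT-PCR and HpaI digestion. Source: HepG2 cells carrying transiently transfected multi-reporter cis constructs, treated 24 h. Endpoint fitted bidirectionally relative to DMSO.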

Experiment [8] is described as follows: ATG_TCF_b_cat_CIS: Attagene CIS-FACTORIAL HepG2 Assay for human T-Cell-Factor with beta-catenin (TCF/b-cat) (AID 2282965). Particulars: HepG2 TCF/beta-catenin cis-reporter transcription, actives raise or lower the signal. Summed up:
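HepG2, transient MRTU transfection, cis-element-driven reporters (endogenous TFs). 24 h compound exposure. Readout: reporter mRNA by RT-PCR + 6-FAM primer extension, HpaI digest, capillary electrophoresis. Gain/loss fit vs DMSO baseline.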

Experiment [9] in a line: ATG_TAL_CIS: Attagene CIS-FACTORIAL HepG2 Assay for human TAL Basal Promoter (AID 2282966).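 Further: background control endpoint measuring basal TAL promoter reporter mRNA not a specific factor.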 The note with it: HepG2 Attagene cis-factorial TAL promoter reporter; actives raise or lower the signal. Summed up:
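Fluorescence of labelled reporter cDNA fragments, resolved by capillary electrophoresis, gave the readout. Human HepG2 liver cells carried transiently transfected cis-element reporter units and were treated for 24 hours; activity was fitted bidirectionally against DMSO.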

The nature of experiment [10]: ATG_TGFb_CIS: Attagene CIS-FACTORIAL HepG2 Assay for human Transforming Growth Factor (TGF) (AID 2282967). Particulars: HepG2 Attagene CIS TGFb reporter, mRNA transcription; actives raise or lower the signal. The method, boiled down: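 Transient MRTU transfection of HepG2 (FuGene 6). Dose 24 h. TriZol RNA, oligo(dT) RT, PCR, 6-FAM primer extension, HpaI cut, CE. Bidirectional fit, DMSO = baseline.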

Experiment [11] can be described thus: ATG_VDRE_CIS: Attagene CIS-FACTORIAL HepG2 Assay for human Vitamin D Receptor Element (VDRE) (AID 2282968). Particulars: HepG2 VDRE cis-reporter transcription, actives raise or lower the signal. Summed up:
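Cell-based multiplexed reporter format in human liver HepG2 cells, 24 h post-dose. Fluorescence from capillary electrophoresis of reporter cDNA gives the signal, with DMSO as negative control and baseline.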

Experiment [12] concerns the target Nuclear receptor subfamily 1 group I member 3 (Homo sapiens) (UniProt Q14994). Kind of experiment: ATG_CAR_TRANS: Attagene TRANS-FACTORIAL HepG2 Assay for human Constitutive Androstane Receptor (CAR) (AID 2282969; active means hit-call score of the fitted dose curve at least 0.9, where 1 is the maximum;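 further: activators raise reporter mRNA above DMSO so AC50 marks induction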). Particulars: HepG2 Attagene TRANS-FACTORIAL CAR reporter. The method, boiled down:
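HepG2 cells transiently transfected with GAL4-UAS reporter units; TRANS format reads activity of exogenous chimeric NR-Gal4 protein. After 24 h dosing, reporter mRNA quantified by RT-PCR, 6-FAM labelling and capillary electrophoresis; gain of signal fitted against DMSO.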

Experiment [13] concerns the target Estrogen receptor (Homo sapiens) (UniProt P03372). As to the kind of experiment: ATG_ERa_TRANS: Attagene TRANS-FACTORIAL HepG2 Assay for human Estrogen Receptor alpha (ERa) (AID 2282970; active means hit-call score of the fitted dose curve at least 0.9, where 1 is the maximum). The note with it: HepG2 Attagene TRANS ERa GAL4 reporter, mRNA. Summed up:
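Human liver HepG2, transient transfection of multiple GAL4-UAS reporter units; TRANS format (exogenous NR-Gal4 chimera). 24 h dosing. Readout: reporter mRNA, RT-PCR, 6-FAM primer extension, HpaI digest, capillary electrophoresis. Positive direction vs DMSO.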

Experiment [14] in a line: ATG_GAL4_TRANS: Attagene TRANS-FACTORIAL HepG2 Assay for GAL4 (Internal Marker) (AID 2282976; active means hit-call score of the fitted dose curve at least 0.9, where 1 is the maximum). The note with it: HepG2 Attagene TRANS GAL4 internal marker reporter. The method, boiled down: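 First, HepG2 cells were transfected with reporter units under GAL4-UAS control. Next, they were treated with chemical for 24 h. Finally, RNA was reverse-transcribed, PCR-amplified, FAM-labelled and resolved by capillary electrophoresis, with induction scored against DMSO.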

Experiment [15] in a line: ATG_SREBP_CIS: Attagene CIS-FACTORIAL HepG2 Assay for human Sterol Regulatory Element Binding (SREBP) (AID 2282962). Particulars: HepG2 Attagene cis-factorial SREBP reporter, mRNA; actives raise or lower the signal. The method, boiled down: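 Transfected HepG2 (cis-regulated reporter library, endogenous TFs) → compound 24 h → total RNA → oligo(dT) RT → reporter-specific PCR → FAM primer extension, HpaI cut → CE fluorescence. Fit bidirectional vs DMSO.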

Experiment [16] has as its target Steroid hormone receptor ERR1 (Homo sapiens) (UniProt P11474). As to the kind of experiment: ATG_ERRa_TRANS: Attagene TRANS-FACTORIAL HepG2 Assay for human Estrogen-Related Receptor alpha (ERRa) (AID 2282971; active means hit-call score of the fitted dose curve at least 0.9, where 1 is the maximum). Particulars: HepG2 Attagene TRANS reporter, ERRa transactivation. Summed up: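 Reporter transcript induction was quantified by RT-PCR and capillary electrophoresis of FAM-labelled, HpaI-cut products after 24 h treatment of HepG2 cells carrying transiently transfected GAL4-UAS reporter units and an exogenous ERRa-Gal4 fusion; activity scored as increase over DMSO.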

The target in experiment [17] is X-box-binding protein 1 (Homo sapiens) (UniProt P17861). As to the kind of experiment: ATG_Xbp1_CIS: Attagene CIS-FACTORIAL HepG2 Assay for human X-box Binding Protein 1 (XBP1) (AID 2282972). The note with it: HepG2 XBP1 cis-element reporter, Attagene multiplex; actives raise or lower the signal. The method, boiled down:
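HepG2, transient MRTU transfection (cis-promoter driven), 24 h compound exposure. Total RNA → oligo(dT) RT → PCR → 6-FAM labeling → HpaI cut → CE. Bidirectional fit vs DMSO.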

Experiment [18] in a line: ATG_M_19_TRANS: Attagene TRANS-FACTORIAL HepG2 Assay for M19 Transcription Factor (Internal Marker) (AID 2282974; active means hit-call score of the fitted dose curve at least 0.9, where 1 is the maximum). Particulars: HepG2 Attagene TRANS-FACTORIAL M19 internal marker reporter. Summed up:
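Multiplexed TRANS format: HepG2 liver cells bearing transient GAL4-UAS reporter units, chemical treatment 24 h, reporter transcripts quantified by RT-PCR plus capillary electrophoresis. DMSO defines baseline.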

The target in experiment [19] is Estrogen-related receptor gamma (Homo sapiens) (UniProt P62508). As to the kind of experiment: ATG_ERRg_TRANS: Attagene TRANS-FACTORIAL HepG2 Assay for human Estrogen-Related Receptor gamma (ERRg) (AID 2282977; active means hit-call score of the fitted dose curve at least 0.9, where 1 is the maximum;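 further: hits increase reporter signal over DMSO so potencies reflect activators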). Particulars: HepG2 Attagene TRANS reporter, ERRg transactivation. The method, boiled down:
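HepG2 cells transiently transfected with multiplexed GAL4-UAS reporter units and chimeric NR-Gal4 constructs were exposed to test chemicals for 24 h. Reporter mRNA was measured by RT-PCR, 6-FAM primer extension, HpaI digestion and capillary electrophoresis; gain-of-signal versus DMSO.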

Records with an inconclusive call do not appear. The source made the active and inactive calls. How the source made its calls, unless noted: active means hit-call score of the fitted dose curve at least 0.9, where 1 is the maximum; inactive means score below 0.9.

Sequence of X-box-binding protein 1 (Homo sapiens) (P17861 whole entry, looked up): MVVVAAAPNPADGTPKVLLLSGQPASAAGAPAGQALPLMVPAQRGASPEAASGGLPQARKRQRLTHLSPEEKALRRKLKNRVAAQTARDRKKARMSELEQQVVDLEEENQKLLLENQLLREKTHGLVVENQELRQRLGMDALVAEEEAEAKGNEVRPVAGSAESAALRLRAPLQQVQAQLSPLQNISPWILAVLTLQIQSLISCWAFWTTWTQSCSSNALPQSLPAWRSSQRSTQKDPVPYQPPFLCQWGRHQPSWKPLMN
Sequence of Nuclear receptor subfamily 1 group I member 3 (Homo sapiens) (Q14994 whole entry, looked up, the tested form may be a part): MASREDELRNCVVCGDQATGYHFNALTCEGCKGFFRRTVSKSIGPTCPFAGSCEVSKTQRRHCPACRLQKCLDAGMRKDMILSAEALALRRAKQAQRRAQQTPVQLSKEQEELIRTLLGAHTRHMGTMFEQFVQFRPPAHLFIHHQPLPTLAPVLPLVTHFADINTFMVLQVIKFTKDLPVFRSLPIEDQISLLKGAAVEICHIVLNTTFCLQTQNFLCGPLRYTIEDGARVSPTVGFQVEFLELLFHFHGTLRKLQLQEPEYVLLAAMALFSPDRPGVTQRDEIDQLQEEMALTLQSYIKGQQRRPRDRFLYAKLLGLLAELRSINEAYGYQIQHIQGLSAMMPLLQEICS
Sequence of Estrogen receptor (Homo sapiens) (P03372 whole entry, looked up, the tested form may be a part): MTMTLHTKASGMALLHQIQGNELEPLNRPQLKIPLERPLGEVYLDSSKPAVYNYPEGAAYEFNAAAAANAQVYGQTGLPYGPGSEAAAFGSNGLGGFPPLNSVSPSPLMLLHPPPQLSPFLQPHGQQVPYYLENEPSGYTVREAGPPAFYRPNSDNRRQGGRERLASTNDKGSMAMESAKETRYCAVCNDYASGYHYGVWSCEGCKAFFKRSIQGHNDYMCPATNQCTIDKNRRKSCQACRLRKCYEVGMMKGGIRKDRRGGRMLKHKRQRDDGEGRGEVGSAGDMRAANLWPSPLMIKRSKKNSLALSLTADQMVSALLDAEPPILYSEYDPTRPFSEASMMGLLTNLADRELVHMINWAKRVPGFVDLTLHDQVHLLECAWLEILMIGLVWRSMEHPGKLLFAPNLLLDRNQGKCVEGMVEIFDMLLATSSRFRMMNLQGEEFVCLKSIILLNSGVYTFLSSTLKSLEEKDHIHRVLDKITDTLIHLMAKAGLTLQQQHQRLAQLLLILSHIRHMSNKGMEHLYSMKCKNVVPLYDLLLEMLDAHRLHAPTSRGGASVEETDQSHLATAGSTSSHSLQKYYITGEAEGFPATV
Sequence of Transcription factor Sp1 (Homo sapiens) (P08047 whole entry, looked up): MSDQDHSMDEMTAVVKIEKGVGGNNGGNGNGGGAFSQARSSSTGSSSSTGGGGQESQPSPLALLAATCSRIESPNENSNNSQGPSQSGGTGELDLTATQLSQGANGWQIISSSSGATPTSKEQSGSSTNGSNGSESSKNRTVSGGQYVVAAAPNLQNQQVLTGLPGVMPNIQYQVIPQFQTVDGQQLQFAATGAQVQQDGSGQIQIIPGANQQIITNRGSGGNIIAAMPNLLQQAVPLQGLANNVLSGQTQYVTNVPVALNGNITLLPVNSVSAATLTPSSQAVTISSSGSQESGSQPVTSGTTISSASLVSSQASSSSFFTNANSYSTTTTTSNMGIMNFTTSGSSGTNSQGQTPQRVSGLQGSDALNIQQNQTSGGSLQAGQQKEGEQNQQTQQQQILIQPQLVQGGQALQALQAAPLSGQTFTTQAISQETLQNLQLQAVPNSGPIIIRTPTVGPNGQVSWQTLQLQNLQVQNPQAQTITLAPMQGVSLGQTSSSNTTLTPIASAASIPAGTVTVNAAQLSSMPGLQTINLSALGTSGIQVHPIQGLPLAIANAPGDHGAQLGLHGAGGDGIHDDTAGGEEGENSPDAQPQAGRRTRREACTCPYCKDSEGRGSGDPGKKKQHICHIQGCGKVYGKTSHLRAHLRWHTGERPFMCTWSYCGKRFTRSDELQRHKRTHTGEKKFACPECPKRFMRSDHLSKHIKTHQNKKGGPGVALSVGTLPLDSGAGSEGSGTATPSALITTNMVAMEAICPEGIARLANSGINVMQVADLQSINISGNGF
Sequence of Signal transducer and activator of transcription 3 (Homo sapiens) (P40763 whole entry, looked up): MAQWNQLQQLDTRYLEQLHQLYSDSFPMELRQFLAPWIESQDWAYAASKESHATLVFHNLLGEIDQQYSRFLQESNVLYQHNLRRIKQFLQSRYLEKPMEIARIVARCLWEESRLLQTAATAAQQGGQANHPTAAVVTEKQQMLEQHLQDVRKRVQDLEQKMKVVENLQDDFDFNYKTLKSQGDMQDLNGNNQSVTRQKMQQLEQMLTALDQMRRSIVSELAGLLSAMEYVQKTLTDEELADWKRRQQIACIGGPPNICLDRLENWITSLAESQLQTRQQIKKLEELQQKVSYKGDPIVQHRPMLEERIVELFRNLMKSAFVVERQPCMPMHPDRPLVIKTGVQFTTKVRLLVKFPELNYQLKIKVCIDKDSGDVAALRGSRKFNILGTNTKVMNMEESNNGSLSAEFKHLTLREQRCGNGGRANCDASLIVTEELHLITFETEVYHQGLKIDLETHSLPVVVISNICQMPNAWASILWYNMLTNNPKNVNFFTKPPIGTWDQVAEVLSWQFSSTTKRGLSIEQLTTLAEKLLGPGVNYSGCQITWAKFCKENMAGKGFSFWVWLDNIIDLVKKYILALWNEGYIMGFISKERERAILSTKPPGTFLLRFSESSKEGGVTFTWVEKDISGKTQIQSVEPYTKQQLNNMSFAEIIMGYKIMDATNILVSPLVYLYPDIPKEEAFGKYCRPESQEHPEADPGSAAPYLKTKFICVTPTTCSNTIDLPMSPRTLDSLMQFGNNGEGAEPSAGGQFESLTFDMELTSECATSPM
Sequence of Paired box protein Pax-6 (Homo sapiens) (P26367 whole entry, looked up): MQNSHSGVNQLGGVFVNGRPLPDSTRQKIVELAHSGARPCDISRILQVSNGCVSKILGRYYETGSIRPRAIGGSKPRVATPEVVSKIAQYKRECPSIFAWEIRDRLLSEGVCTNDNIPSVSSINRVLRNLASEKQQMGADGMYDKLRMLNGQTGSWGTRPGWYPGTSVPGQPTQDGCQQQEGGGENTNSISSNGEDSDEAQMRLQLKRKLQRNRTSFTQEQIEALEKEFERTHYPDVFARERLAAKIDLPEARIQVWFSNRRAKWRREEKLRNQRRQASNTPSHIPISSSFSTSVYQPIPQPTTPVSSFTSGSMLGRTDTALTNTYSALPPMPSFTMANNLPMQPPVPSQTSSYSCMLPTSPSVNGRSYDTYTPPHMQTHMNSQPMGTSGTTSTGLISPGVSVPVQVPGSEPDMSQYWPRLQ
Sequence of Estrogen-related receptor gamma (Homo sapiens) (P62508 whole entry, looked up, the tested form may be a part): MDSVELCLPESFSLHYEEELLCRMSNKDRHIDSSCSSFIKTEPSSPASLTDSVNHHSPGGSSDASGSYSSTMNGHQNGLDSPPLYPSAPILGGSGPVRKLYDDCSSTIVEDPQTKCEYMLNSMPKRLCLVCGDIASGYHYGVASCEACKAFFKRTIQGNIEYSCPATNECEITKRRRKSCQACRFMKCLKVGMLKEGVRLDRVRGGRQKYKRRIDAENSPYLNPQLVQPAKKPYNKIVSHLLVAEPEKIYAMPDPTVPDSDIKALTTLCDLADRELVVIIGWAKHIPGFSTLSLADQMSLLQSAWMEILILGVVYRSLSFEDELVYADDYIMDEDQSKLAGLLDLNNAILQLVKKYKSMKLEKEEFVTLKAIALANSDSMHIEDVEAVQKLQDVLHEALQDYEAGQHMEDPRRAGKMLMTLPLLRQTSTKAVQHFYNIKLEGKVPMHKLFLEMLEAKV
Sequence of Steroid hormone receptor ERR1 (Homo sapiens) (P11474 whole entry, looked up, the tested form may be a part): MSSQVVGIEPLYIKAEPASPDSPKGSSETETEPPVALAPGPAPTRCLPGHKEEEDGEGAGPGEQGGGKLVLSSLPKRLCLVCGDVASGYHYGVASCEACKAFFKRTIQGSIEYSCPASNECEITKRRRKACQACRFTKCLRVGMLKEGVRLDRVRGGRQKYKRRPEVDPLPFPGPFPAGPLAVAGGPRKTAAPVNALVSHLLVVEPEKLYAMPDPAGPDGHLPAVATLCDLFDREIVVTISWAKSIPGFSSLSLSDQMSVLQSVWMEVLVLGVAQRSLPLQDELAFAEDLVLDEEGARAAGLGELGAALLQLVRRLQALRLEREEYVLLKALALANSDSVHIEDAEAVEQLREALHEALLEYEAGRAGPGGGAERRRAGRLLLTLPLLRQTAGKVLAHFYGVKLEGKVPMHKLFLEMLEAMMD

Turning to `CC(=O)NS(=O)(=O)c1ccc(N)cc1`, the molecule was called inactive in experiment [1], in experiment [2], in experiment [3], in experiment [4], in experiment [5] and in experiment [6]. The molecule was called inactive in experiment [7], in experiment [8], in experiment [9], in [10], in experiment [11] and in experiment [12]. The molecule was classed as inactive in [13] and in experiment [14].
Consider `N#[N+]c1ccc2c(S(=O)(=O)[O-])cccc2c1O`, for which the call in experiment [1], in experiment [2], in experiment [3], in [4], in experiment [5] and in [15] was inactive. In addition, the molecule was called inactive in experiment [7], in experiment [8], in [9], in experiment [11], in experiment [12] and in experiment [13]. Moreover, the molecule was called inactive in experiment [16], in experiment [17], in [18], in experiment [14] and in [19].
For orientation: AC50 means the concentration giving half of the maximal activity seen. Take `CC(C)=CCC/C(C)=C\C#N`: the molecule was classed as inactive in experiment [1], in experiment [3], in experiment [4], in experiment [5], in experiment [6] and in [7]. Also, the outcome in [9], in experiment [10], in experiment [11], in experiment [12], in [13] and in experiment [17] was inactive. The result in experiment [18] and in experiment [14] was inactive. The AC50 in [2] was 28.1 µM (active).
Turning to `C=C[Si](C)(C)O[Si](C)(C)C=C`, the call in experiment [1], in experiment [3], in experiment [4], in experiment [5], in experiment [15] and in experiment [6] was inactive. For the same molecule, the outcome in experiment [8], in experiment [9], in experiment [10], in [11], in [17] and in experiment [18] was inactive. Further, the outcome in [14] was inactive. The AC50 in experiment [2] was 27.9 µM (active).
